# Test results as given in the supplement of paper PMC11219838.
# Unmarked numbers belong to inactive results.
# Assays:
# Conditions in all cases: 60 µM; 5 days; temperature: 20 °C
# Meloidogyne hapla J2 = experiment: proportion of mobile M. hapla J2 relative to DMSO control (fraction of DMSO control); higher = more viable, less nematicidal, active = 0.7 or less
# Summary of the method: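 Sealed 96-well plates, each well holding around 25 M. hapla J2 in distilled water with compound pinned to 60 µM final (0.6% v/v DMSO), were shaken at 200 rpm for 5 days at 20 °C. Then 2 µL of 1 M NaOH was added to each well. Microscope-scored mobility was normalised to the mean of DMSO-only wells from the same plate. Eight such wells were on each plate, and the two biological replicates were averaged.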
# [1] = tested on: Caenorhabditis elegans dauer (daf-2(e1370)); experiment: proportion of mobile C. elegans dauer larvae relative to DMSO control (fraction of DMSO control); higher = more viable, less nematicidal, active = 0.63 or less; extreme values may be limits of the assay
# Summary of the method: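 Synchronized C. elegans daf-2(e1370) larvae were held at 25 °C for 48 h on MYOB plates with E. coli OP50 to form dauers, and about 20 dauers were added per 96-well well in liquid NGM. Compound was pinned to 60 µM final (0.6% v/v DMSO), and sealed plates were shaken at 200 rpm for 5 days at 20 °C. The proportion of mobile worms was scored under a dissection microscope relative to DMSO controls and averaged over two biological replicates.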
# Ditylenchus dipsaci = experiment: proportion of mobile D. dipsaci (mixed stage) relative to DMSO control (fraction of DMSO control); higher = more viable, less nematicidal, active = 0.86 or less; extreme values may be limits of the assay
# Summary of the method: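 Mobility, expressed relative to DMSO controls, is the mean of two biological replicates. The test organisms were D. dipsaci grown on pea plants in Gamborg B-5 agar and extracted into water by filter funnel, with about 20 added per well of a 96-well plate in distilled water. Compound was pinned to 60 µM final (0.6% v/v DMSO), plates were sealed and shaken at 200 rpm for 5 days at 20 °C, and mobile worms were scored under a microscope once 2 µL 1 M NaOH had been added.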
Compound,proportion of mobile M. hapla J2 (Meloidogyne hapla J2),proportion of mobile C. elegans dauer larvae [1],proportion of mobile D. dipsaci (Ditylenchus dipsaci)
c1ccc(-c2noc(CSc3nc4ccccc4[nH]3)n2)cc1,1.05,1,1
CCOc1cc(-c2nc(-c3ccccc3OC)no2)cc(OCC)c1OCC,0.978,1,1
Cc1cccc(-c2nnc(SCC(=O)NC(C)c3ccccc3)o2)c1 (centres undefined),0.89,1,1
Cc1ccc(-c2noc(-c3cc(C)cc(C)c3)n2)cc1,0.719,1,1
C=CCSc1nnc(-c2ccc(Br)cc2)o1,0.591 (active),1,0.85 (active)
Fc1ccc(OCc2nc(-c3ccc(Cl)cc3)no2)cc1,1.1,1,1
CC(=O)c1cccc(NC(=O)CSc2nnc(-c3ccccc3)o2)c1,0.937,1,1
Cc1ccc(-c2noc(-c3ccc(C)cc3C)n2)cc1,0.869,1,1
COc1cccc(-c2noc(-c3cccc(F)c3)n2)c1,1.01,1,1
FC(F)(F)c1cccc(-c2noc(-c3ccc4c(c3)OCO4)n2)c1,1.06,1,1
Brc1ccc(OCc2nc(-c3ccncc3)no2)cc1,0.995,1,1
Clc1cccc(OCc2nc(-c3cccs3)no2)c1,0.942,0.5 (active),1
COc1ccc(Cl)cc1NC(=O)CSc1nnc(-c2ccncc2)o1,0.98,1,1
